This note sets out measurements from PubChem BioAssay (EPA / NIEHS).

SMILES strings stand for the structures. The source made the active and inactive calls. How the source made its calls: active means hit-call score of the fitted dose curve at least 0.9, where 1 is the maximum; inactive means score below 0.9.

Test [1] is described as follows: ATG_E_Box_CIS: Attagene CIS-FACTORIAL HepG2 Assay for human Enhancer Box (E-box) (AID 2282936). To be noted: HepG2 E-box cis-reporter transcription, actives raise or lower the signal. The procedure, abridged:
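HepG2 cells transiently transfected with multiplexed cis-element reporter units, dosed 24 h; reporter mRNA quantified by RT-PCR, 6-FAM labelling, HpaI digestion and capillary electrophoresis. E-box (USF1) signal fitted bidirectionally vs DMSO.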

Test [2] can be described thus: ATG_M_61_CIS: Attagene CIS-FACTORIAL HepG2 Assay for M61 Transcription Factor (Internal Marker) (AID 2282937). To be noted: HepG2 Attagene CIS-FACTORIAL M61 internal marker reporter; actives raise or lower the signal. In outline: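 Transfect HepG2 with MRTUs; dose 24 h; isolate RNA; reverse-transcribe with DNase I treatment; PCR-amplify, FAM-label and cut with HpaI for 2 h at 37 C; resolve by CE. Bidirectional fitting against DMSO.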

A short description of test [3]: ATG_EGR_CIS: Attagene CIS-FACTORIAL HepG2 Assay for human Early Growth Response 1 (EGR1) (AID 2282938). Conditions: HepG2 Attagene CIS-FACTORIAL EGR reporter mRNA; actives raise or lower the signal. The procedure, abridged: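 After a 24 h treatment of transiently transfected HepG2 cells, total RNA was reverse-transcribed and reporter sequences PCR-amplified, labelled and run on capillary electrophoresis. Reporters sit under cis-regulatory promoters sensing endogenous factors.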

Test [4] in a line: ATG_M_19_CIS: Attagene CIS-FACTORIAL HepG2 Assay for M19 Transcription Factor (Internal Marker) (AID 2282939). To be noted: HepG2 Attagene CIS-FACTORIAL M19 internal marker reporter; actives raise or lower the signal. The procedure, abridged:
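Chemical-treated HepG2 (24 h) with MRTU constructs; reporter transcripts detected by fluorescent RT-PCR fragment analysis on capillary electrophoresis. Internal background marker, DMSO as baseline.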

Test [5] is described as follows: ATG_ERE_CIS: Attagene CIS-FACTORIAL HepG2 Assay for Estrogen Response Element (ERE) (AID 2282940). To be noted: HepG2 ERE cis-reporter, Attagene RNA transcript; actives raise or lower the signal. The procedure, abridged: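 Human liver cells (HepG2) bearing transiently transfected, promoter-regulated reporter units were exposed 24 h. Reporter mRNA induction was detected by capillary electrophoresis of labelled RT-PCR products and fitted bidirectionally to DMSO.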

A short description of test [6]: ATG_Ets_CIS: Attagene CIS-FACTORIAL HepG2 Assay for human Erythroblast Transformation Specific (ETS) (AID 2282941). Conditions: HepG2 ETS cis-reporter transcription, actives raise or lower the signal. The procedure, abridged: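 HepG2 cells transfected with multiple cis-regulated reporter units measuring endogenous ETS-driven transcription, 24 h after dosing. Reporter mRNA quantified by RT-PCR with capillary electrophoresis; bidirectional fit relative to DMSO.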

In test [7] the target is Hepatocyte nuclear factor 3-beta (Homo sapiens) (UniProt Q9Y261). Nature of the test: ATG_FoxA2_CIS: Attagene CIS-FACTORIAL HepG2 Assay for human Forkhead box A2 (FOXA2) (AID 2282942). To be noted: HepG2 cis-reporter transcription factor activity, 24 h; actives raise or lower the signal. The procedure, abridged:
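24 h dosing of HepG2 bearing cis-reporter constructs; mRNA readout by RT-PCR/CE fluorescence; bidirectional fit, DMSO baseline.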

Test [8] is described as follows: ATG_FoxO_CIS: Attagene CIS-FACTORIAL HepG2 Assay for human Forkhead box O (FoxO) (AID 2282943). Conditions: HepG2 Attagene cis-reporter, FoxO element, mRNA; actives raise or lower the signal. In outline: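 Transfected HepG2 reporter cells exposed to test chemical for 24 h; reporter RNA measured by reverse transcription, PCR and fluorescent capillary electrophoresis; curves fitted for increases and decreases against DMSO.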

A short description of test [9]: ATG_GATA_CIS: Attagene CIS-FACTORIAL HepG2 Assay for human GATA Binding Protein (AID 2282944). To be noted: HepG2 GATA cis-element reporter, Attagene multiplex mRNA; actives raise or lower the signal. The procedure, abridged:
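Transfected cis-reporter HepG2 cells were treated with chemicals for 24 hours. Total RNA was then converted to cDNA, amplified with reporter-specific primers and analysed by fluorescent capillary electrophoresis, using DMSO-treated wells as baseline.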

Test [10] can be described thus: ATG_GLI_CIS: Attagene CIS-FACTORIAL HepG2 Assay for human Zinc Finger Protein GLI1 (AID 2282945). To be noted: HepG2, Attagene cis-factorial reporter mRNA, GLI element; actives raise or lower the signal. The procedure, abridged: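 Transiently transfected HepG2 cells report endogenous transcription factor activity via cis-element-driven reporter units. After 24 h compound exposure, reporter mRNA was measured by RT-PCR with capillary electrophoresis; bidirectional fitting against DMSO baseline.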

Test [11] has as its target Bile acid receptor (Homo sapiens) (UniProt Q96RI1). Nature of the test: ATG_IR1_CIS: Attagene CIS-FACTORIAL HepG2 Assay for human Nuclear Receptor Subfamily 1 Group H Member 4 (NR1H4), IR1 submotif (AID 2282946). To be noted: IR1 reporter transcription, actives raise or lower the signal. The procedure, abridged:
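HepG2 cells transiently transfected with multiple cis-promoter-driven reporter units to measure endogenous transcription factor activity; 24 h exposure. Reporter mRNA read by RT-PCR, FAM labelling, HpaI digestion and capillary electrophoresis. Bidirectional fit versus DMSO.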

Test [12] can be described thus: ATG_GRE_CIS: Attagene CIS-FACTORIAL HepG2 Assay for human Glucocorticoid Response Elements (GRE) (AID 2282947). Conditions: HepG2 GRE cis-reporter, Attagene multiplex mRNA; actives raise or lower the signal. The procedure, abridged:
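Transiently transfected HepG2 cells carrying GRE cis-reporter units (endogenous TF activity) dosed 24 h; reporter mRNA quantified by RT-PCR, 6-FAM labelling, HpaI digestion and capillary electrophoresis. Bidirectional fit versus DMSO baseline.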

The nature of test [13]: ATG_ISRE_CIS: Attagene CIS-FACTORIAL HepG2 Assay for human Interferon Regulatory Factor 1 (IRF1) binding to an Interferon-Stimulated Response Element (ISRE) (AID 2282948). To be noted: HepG2 ISRE cis-reporter (Attagene), mRNA transcription readout; actives raise or lower the signal. In outline: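 Transiently transfected HepG2 cells carrying cis-element reporter units, dosed 24 hours. Reporter mRNA quantified by RT-PCR, fluorescent primer extension, HpaI digestion and capillary electrophoresis. Bidirectional fitting relative to DMSO.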

Test [14] in a line: ATG_M_32_CIS: Attagene CIS-FACTORIAL HepG2 Assay for M32 Transcription Factor (Internal Marker) (AID 2282949).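 Further: background control marker of the multiplexed CIS panel rather than a real target.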 Conditions: HepG2 Attagene cis-factorial M32 reporter, mRNA; actives raise or lower the signal. In outline: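 HepG2 cells transiently transfected with multiplexed cis-regulated reporter units, dosed 24 h. Reporter mRNA quantified by RT-PCR, 6-FAM labelling, HpaI digestion and capillary electrophoresis; bidirectional fit vs DMSO.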

Test [15] is described as follows: ATG_M_06_CIS: Attagene CIS-FACTORIAL HepG2 Assay for M06 Transcription Factor (Internal Marker) (AID 2282950). Conditions: HepG2 Attagene CIS-FACTORIAL M06 internal marker reporter; actives raise or lower the signal. The procedure, abridged: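 Cells (HepG2, transiently carrying cis-driven reporter units) receive chemical for 24 h before RNA isolation. Reporter cDNA is PCR-amplified, FAM-labelled by primer extension, HpaI-digested and sized on a capillary analyser.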

Test [16] addresses Hypoxia-inducible factor 1-alpha (Homo sapiens) (UniProt Q16665). Description: ATG_HIF1a_CIS: Attagene CIS-FACTORIAL HepG2 Assay for human Hypoxia Inducible Factor 1 (HIF1A) (AID 2282951). To be noted: HepG2 Attagene cis-factorial HIF1a reporter transcription; actives raise or lower the signal. In outline: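 After 24 h chemical exposure of reporter-transfected HepG2 cells, reporter cDNA was PCR-amplified, labelled by 6-FAM primer extension (2 min 95 C, 20 s 68 C, 10 min 72 C), HpaI-cut (2 h, 37 C) and analysed by CE.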

Test [17] has as its target Hepatocyte nuclear factor 6 (Homo sapiens) (UniProt Q9UBC0). Description: ATG_HNF6_CIS: Attagene CIS-FACTORIAL HepG2 Assay for human Hepatocyte Nuclear Factor 6 (HNF6) (AID 2282952). To be noted: HepG2 Attagene cis-factorial HNF6 reporter transcription; actives raise or lower the signal. The procedure, abridged:
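HepG2, transient MRTU transfection (cis promoters); 24 h chemical exposure; total RNA → oligo(dT) RT → PCR → 6-FAM labelling → HpaI cut → CE; bidirectional fit vs DMSO.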

The nature of test [18]: ATG_MRE_CIS: Attagene CIS-FACTORIAL HepG2 Assay for human Metal Responsive Element (MRE) (AID 2282954). Conditions: HepG2 MRE cis-reporter transcription, Attagene multiplex; actives raise or lower the signal. In outline:
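HepG2 cells transiently transfected with cis-element-driven reporter units; mRNA measured 24 h after dosing. Reporter transcripts quantified by RT-PCR, FAM labelling, HpaI digestion and capillary electrophoresis; bidirectional fit versus DMSO.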

Test [19] addresses Heat shock factor protein 1 (Homo sapiens) (UniProt Q00613). Description: ATG_HSE_CIS: Attagene CIS-FACTORIAL HepG2 Assay for human Heat Shock Transcription Factor 1 (HSE) (AID 2282953). Conditions: HepG2 HSE cis-reporter, Attagene RNA transcription; actives raise or lower the signal. In outline: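 Liver-derived HepG2 cells carry transiently introduced multiple reporter units governed by cis promoters. Reporter RNA measured 24 h post-dose through reverse transcription, PCR amplification, fluorescent labelling and capillary electrophoresis, normalised to DMSO.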

Sequence of Bile acid receptor (Homo sapiens) (Q96RI1 whole entry, looked up): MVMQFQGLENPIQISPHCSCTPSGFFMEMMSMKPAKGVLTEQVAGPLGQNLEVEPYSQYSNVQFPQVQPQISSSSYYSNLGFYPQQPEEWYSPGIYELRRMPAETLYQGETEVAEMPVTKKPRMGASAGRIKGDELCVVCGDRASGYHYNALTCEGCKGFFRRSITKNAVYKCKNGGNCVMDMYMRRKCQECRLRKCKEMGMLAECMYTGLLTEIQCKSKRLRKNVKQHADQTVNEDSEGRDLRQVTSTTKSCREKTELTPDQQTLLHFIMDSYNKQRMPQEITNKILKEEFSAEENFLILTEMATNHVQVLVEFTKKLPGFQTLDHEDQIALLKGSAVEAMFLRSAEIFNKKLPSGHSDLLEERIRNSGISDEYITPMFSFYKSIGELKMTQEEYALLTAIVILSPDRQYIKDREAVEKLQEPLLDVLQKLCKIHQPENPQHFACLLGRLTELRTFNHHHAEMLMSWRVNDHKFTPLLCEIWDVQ
Sequence of Heat shock factor protein 1 (Homo sapiens) (Q00613 whole entry, looked up): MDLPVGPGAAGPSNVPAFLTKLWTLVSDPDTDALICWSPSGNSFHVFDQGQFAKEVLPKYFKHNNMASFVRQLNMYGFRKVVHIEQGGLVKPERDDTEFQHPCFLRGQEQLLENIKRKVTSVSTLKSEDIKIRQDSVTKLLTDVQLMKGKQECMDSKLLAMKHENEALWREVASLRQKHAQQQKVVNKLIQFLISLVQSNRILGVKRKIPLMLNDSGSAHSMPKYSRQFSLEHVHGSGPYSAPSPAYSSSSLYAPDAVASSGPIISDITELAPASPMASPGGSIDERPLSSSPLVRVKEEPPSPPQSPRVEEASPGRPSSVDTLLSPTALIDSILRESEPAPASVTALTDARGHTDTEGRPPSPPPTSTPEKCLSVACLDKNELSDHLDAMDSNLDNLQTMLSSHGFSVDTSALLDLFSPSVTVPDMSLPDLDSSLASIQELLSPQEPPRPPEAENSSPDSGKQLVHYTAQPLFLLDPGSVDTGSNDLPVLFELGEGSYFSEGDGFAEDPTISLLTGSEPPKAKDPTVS
Sequence of Hepatocyte nuclear factor 3-beta (Homo sapiens) (Q9Y261 whole entry, looked up): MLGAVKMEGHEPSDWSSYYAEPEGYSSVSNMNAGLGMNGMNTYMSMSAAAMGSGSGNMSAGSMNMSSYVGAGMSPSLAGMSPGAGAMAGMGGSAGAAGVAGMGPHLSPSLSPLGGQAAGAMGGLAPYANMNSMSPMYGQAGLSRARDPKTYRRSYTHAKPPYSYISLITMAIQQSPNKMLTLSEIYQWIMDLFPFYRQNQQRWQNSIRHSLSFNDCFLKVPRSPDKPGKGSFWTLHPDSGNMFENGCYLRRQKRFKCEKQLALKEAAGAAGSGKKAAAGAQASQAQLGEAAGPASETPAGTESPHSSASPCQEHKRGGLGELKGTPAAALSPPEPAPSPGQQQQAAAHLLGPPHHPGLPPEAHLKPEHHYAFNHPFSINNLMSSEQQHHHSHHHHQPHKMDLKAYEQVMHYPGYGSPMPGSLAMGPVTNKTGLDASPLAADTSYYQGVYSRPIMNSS
Sequence of Hypoxia-inducible factor 1-alpha (Homo sapiens) (Q16665 whole entry, looked up): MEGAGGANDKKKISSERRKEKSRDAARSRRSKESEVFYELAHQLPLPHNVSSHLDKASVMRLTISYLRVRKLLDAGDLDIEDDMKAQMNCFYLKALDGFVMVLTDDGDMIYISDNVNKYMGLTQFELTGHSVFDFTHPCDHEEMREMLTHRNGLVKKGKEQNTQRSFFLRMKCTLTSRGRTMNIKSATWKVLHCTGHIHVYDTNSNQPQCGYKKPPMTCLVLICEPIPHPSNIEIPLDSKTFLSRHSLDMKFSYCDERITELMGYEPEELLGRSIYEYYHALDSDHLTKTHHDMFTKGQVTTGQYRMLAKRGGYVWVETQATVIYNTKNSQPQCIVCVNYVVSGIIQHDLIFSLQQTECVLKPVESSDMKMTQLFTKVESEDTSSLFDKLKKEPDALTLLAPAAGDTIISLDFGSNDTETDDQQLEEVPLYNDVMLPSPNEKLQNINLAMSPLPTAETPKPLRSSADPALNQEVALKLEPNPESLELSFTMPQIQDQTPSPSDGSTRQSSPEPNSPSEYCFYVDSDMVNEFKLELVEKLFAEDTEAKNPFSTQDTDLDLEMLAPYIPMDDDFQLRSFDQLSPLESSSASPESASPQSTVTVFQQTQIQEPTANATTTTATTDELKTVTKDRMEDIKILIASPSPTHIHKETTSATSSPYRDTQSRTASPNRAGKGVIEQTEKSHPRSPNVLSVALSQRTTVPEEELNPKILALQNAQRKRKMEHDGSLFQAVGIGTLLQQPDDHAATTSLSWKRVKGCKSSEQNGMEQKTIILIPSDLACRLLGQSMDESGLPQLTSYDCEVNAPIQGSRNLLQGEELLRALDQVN
Sequence of Hepatocyte nuclear factor 6 (Homo sapiens) (Q9UBC0 whole entry, looked up): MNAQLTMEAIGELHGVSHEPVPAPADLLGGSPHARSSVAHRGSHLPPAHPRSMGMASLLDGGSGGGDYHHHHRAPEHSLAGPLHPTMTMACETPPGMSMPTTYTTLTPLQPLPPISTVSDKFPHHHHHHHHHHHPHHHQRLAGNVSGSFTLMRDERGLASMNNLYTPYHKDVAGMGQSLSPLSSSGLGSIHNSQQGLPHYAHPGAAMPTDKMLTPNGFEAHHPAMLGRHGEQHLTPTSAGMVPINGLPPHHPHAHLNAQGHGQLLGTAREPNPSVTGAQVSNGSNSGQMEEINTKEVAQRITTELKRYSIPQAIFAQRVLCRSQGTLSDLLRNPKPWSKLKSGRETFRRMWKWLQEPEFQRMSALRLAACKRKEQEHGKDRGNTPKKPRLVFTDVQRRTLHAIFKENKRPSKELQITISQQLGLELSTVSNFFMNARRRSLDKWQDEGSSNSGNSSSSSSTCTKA

The term AC50 denotes the midpoint of the concentration-response curve, whichever way the signal moves. With `Oc1ccc(I)cc1`, the result in [1], in test [2], in test [3], in test [4], in test [6] and in [7] was inactive. Besides, the compound was called inactive in test [8], in test [9], in test [10], in [11], in test [12] and in [13]. In addition, the compound was classed as inactive in test [14], in [15], in test [16], in test [17] and in test [18]. In addition, the AC50 in [5] is 23.7 µM (active).
On to `CC(Cl)(Cl)C(=O)O`, for which the result in test [1], in test [2], in test [3], in [4], in [5] and in test [6] was inactive. Besides, the compound was called inactive in [7], in test [8], in [9], in [10], in test [12] and in test [13]. For the same compound, the call in test [15], in test [16], in test [17], in test [19] and in [18] was inactive.
With `CN(C)C(=O)Cl`, the result in test [1], in test [2], in test [3], in [4], in [5] and in test [6] was inactive. Besides, the outcome in test [7], in test [8], in [9], in [10], in test [12] and in test [13] was inactive. Also, the compound was called inactive in [14], in test [15], in test [16], in test [17] and in [18].
Regarding `COP(=O)(O)OC`, the result in test [1], in test [2], in test [3], in [4], in test [5] and in test [6] was inactive. Besides, the compound was classed as inactive in [7], in [8], in test [9], in [10], in test [11] and in test [12]. The result in test [13], in test [15], in test [16], in test [17], in [19] and in test [18] was inactive.
For the compound `CC(=O)c1ccc(-c2ccccc2)cc1`, the outcome in [1], in test [2], in [3], in test [4], in test [6] and in test [7] was inactive. Besides, the result in [8], in test [9], in test [10], in [11], in test [12] and in test [13] was inactive. For the same compound, the compound was classed as inactive in test [14], in [15], in [16], in [17], in [19] and in test [18]. Moreover, the AC50 in [5] is 6.56 µM (active).
`Cc1c([N+](=O)[O-])cc2c(c1[N+](=O)[O-])C(C)(C)CC2(C)C`: the result in test [1], in [2], in test [3], in test [4], in test [5] and in [6] was inactive. Moreover, the compound was called inactive in test [7], in test [8], in test [9], in test [10], in test [11] and in [12]. The result in test [13], in test [14], in test [15], in [16], in [17] and in test [19] was inactive. Further, the result in test [18] was inactive.
Regarding `O=C(O)CF`, the result in test [1], in test [2], in test [3], in test [4], in test [5] and in test [6] was inactive. The result in [7], in [8], in [9], in [10], in test [13] and in test [15] was inactive. Further, the compound was classed as inactive in test [16], in [17] and in [18].
Regarding `OCC1CO1` (stereo unspecified), the outcome in test [1], in [2], in test [3], in [4], in test [5] and in [6] was inactive. For the same compound, the call in [7], in test [8], in [9], in test [10], in test [11] and in test [12] was inactive. In addition, the compound was classed as inactive in test [13], in test [14], in [15], in [16], in test [17] and in test [18].
